{"source": "PubChem BioAssay", "key": {"[1]": {"test": "compounds altering circadian rhythm period length – cell-based, LOPAC library, luminescence reporter (AID 2774; call rule not given here;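 further: values are relative to mean of DMSO wells on each plate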)", "settings": "circadian reporter cells, at 7 µM, actives lie on both sides"}, "[2]": {"test_system": "Hepatitis C virus NS3 helicase", "test": "blockers of NS3h binding to ssDNA – biochemical, fluorescence polarization, LOPAC1280 library, primary screen (AID 687035; in the data active means inhibition above about 37%)", "settings": "Purified HCV NS3 helicase, Cy5-dT15 ssDNA binding fluorescence polarization; stronger effect = higher value; concentration not given here"}, "[3]": {"test": "compounds altering Cy5-DNA-NS3h complex signal – biochemical, LOPAC1280, artefact control for HCV NS3 helicase inhibitor project (AID 687037; call rule not given here)", "settings": "Cy5-DNA-NS3h complex fluorescence interference counterscreen"}, "[4]": {"test": "growth inhibition, single agent or in combination, cell-based, chromothripsis tumors, cisplatin or BGB combos (AID 1671449);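 further: cells exposed for 96 hours; 0% = vehicle DMSO and 100% = killing by high DMSO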", "settings": "LFS_MB_P medulloblastoma cells"}, "[5]": {"test": "growth inhibition, single agent and combos, cell-based, chromothripsis tumors, cisplatin or BGB combos (AID 1671450);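 further: cells exposed to compound for four days; 0% = vehicle DMSO and 100% = cell killing by high DMSO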", "settings": "HDN33 neuroblastoma cells, stronger effect = higher value"}, "[6]": {"test": "growth inhibition, single agents and combos, ICB984, cell-based, cisplatin or BGB combos, synergistic combos for chromothripsis tumors (AID 1671451; call rule not given here;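 further: cells exposed for 96 hours before readout; 0% = vehicle DMSO and 100% = killing by high DMSO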)", "settings": "ICB984 medulloblastoma cells, drug combinations, stronger effect = higher value"}, "[7]": {"test": "growth inhibition, single agents and combos, LFS_MB_1R, cell-based, cisplatin or BGB combos, synergistic combos for chromothripsis tumors (AID 1671452);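 further: cells exposed for 96 hours before readout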", "settings": "LFS_MB_1R medulloblastoma cells, stronger effect = higher value"}, "[8]": {"test": "growth inhibition, single agents and combos, HTB85, cell-based, BGB or cisplatin IC20 combos, synergistic combos for chromothripsis tumors (AID 1671453);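 further: cells exposed for 96 hours before readout; 0% = vehicle DMSO and 100% = high DMSO killing control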", "settings": "HTB85 osteosarcoma cells, drug combinations, stronger effect = higher value"}, "[9]": {"test": "growth inhibition, single agents and combos, CRL2098, cell-based, BGB or cisplatin IC20 combos, synergistic combos for chromothripsis tumors (AID 1671454);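 further: cells exposed for 96 h before readout; 0% = vehicle DMSO and 100% = killing by high DMSO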", "settings": "CRL2098 osteosarcoma cells, drug combinations, stronger effect = higher value"}, "[10]": {"test": "growth inhibition, single agents and combos, HD-MB03, cell-based, BGB or cisplatin IC20 combos, synergistic combos for chromothripsis tumors (AID 1671455; in the data active means inhibition above about 83%;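 further: 0% = vehicle DMSO and 100% = high DMSO as cytotoxic control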)", "settings": "HD-MB03 medulloblastoma cells, stronger effect = higher value"}, "[11]": {"test": "growth inhibition, single agents and combos, UWB1.289, cell-based, BGB or cisplatin combos, synergistic combos for chromothripsis tumors (AID 1671456);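 further: cells exposed to compound for four days; 0% = vehicle DMSO and 100% = killing by high DMSO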", "settings": "UWB1.289 ovarian carcinoma cells, stronger effect = higher value"}, "[12]": {"test": "growth inhibition, single agents and combos, LFS_MB_2R, cell-based, cisplatin combos, synergistic combos for chromothripsis tumors (AID 1671457);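 further: cells exposed to compound for four days before readout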", "settings": "LFS_MB_2R medulloblastoma cells, stronger effect = higher value"}, "[13]": {"test": "growth inhibition, MDA-MB-436, cell-based, BGB or cisplatin combos, synergistic combos for chromothripsis tumors (AID 1671458; call rule not given here;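 further: cells exposed for 96 hours; 0% = vehicle DMSO and 100% = killing by high DMSO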)", "settings": "MDA-MB-436 breast carcinoma growth inhibition, drug combinations, stronger effect = higher value"}, "[14]": {"test": "UWB1.289_BRCA1 ovarian cancer growth, cell-based, BGB or cisplatin combinations (AID 1671459)", "settings": "UWB1.289 BRCA1 ovarian carcinoma, drug combinations, stronger effect = higher value"}, "[15]": {"test": "drug combination toxicity in non-malignant astrocytes – cell-based, BGB or cisplatin IC20 combos, cytotoxicity control for chromothriptic childhood tumor combination screen (AID 1671460);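 further: cells exposed to compounds for 96 hours before viability readout; 0% = vehicle and 100% = killing control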", "settings": "Human astrocytes, viability inhibition, drug combinations, at 0.5 µM, stronger effect = higher value"}, "[16]": {"test": "BT084 cell growth, single and combined drugs, ICGC_MB145, cisplatin and BGB IC40 combos (AID 1671461);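 further: cells exposed to drugs for 96 hours; 0% = vehicle DMSO and 100% = high DMSO full killing control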", "settings": "BT084 medulloblastoma cells, drug combinations, stronger effect = higher value"}, "[17]": {"test": "RCMB18 cell growth, single agent and combined, cisplatin and BGB IC40 combos (AID 1671462);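 further: cells exposed to compound for four days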", "settings": "RCMB18 medulloblastoma cells, stronger effect = higher value"}, "[18]": {"test": "CRL1545 cell growth, single agent and combined, cisplatin and BGB IC20 combos (AID 1671464);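 further: cells exposed to compound for 96 hours before readout; 0% = vehicle DMSO and 100% = high DMSO killing control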", "settings": "CRL1545 osteosarcoma cells, stronger effect = higher value"}, "[19]": {"settings": "measured here: combination with BGB IC40, at 0.05 µM"}, "[20]": {"settings": "measured here: with BGB IC20 combination, at 0.5 µM"}, "[21]": {"settings": "measured here: with cisplatin IC20 combination, at 0.5 µM"}, "[22]": {"settings": "measured here: combination with cisplatin, at 0.5 µM"}, "[23]": {"settings": "measured here: combination with cisplatin, at 5 µM"}}, "note": "Active and inactive are the calls of the source. Unless noted, no stated cut-off is given here; in the data, active means inhibition above about 80%; inactive means the rest."}
{"smiles": "NC(Cc1ccc(N(CCCl)CCCl)cc1)C(=O)O", "note": "(stereo unspecified)", "values": [{"measurement": "period change", "setting": "[1]", "value": "0.08 h (inactive)"}, {"measurement": "inhibition", "setting": "[2]", "value": "-5% (inactive)"}, {"measurement": "fluorescence ratio (interference)", "setting": "[3]", "value": "1 (inactive)"}, {"measurement": "inhibition", "setting": "[4]; at 0.5 µM, stronger effect = higher value", "value": "-11.1% (inactive)"}, {"measurement": "inhibition", "setting": "[4]; measured here: combination with BGB IC20, at 0.005 µM", "value": -25.1, "unit": "%"}, {"measurement": "inhibition", "setting": "[4]; measured here: combination with BGB IC40, at 0.005 µM", "value": -17.8, "unit": "%"}, {"measurement": "inhibition", "setting": "[4]; [19]", "value": -29.1, "unit": "%"}, {"measurement": "inhibition", "setting": "[4]; measured here: combination with cisplatin, at 0.5 µM, stronger effect = higher value", "value": -3.85, "unit": "%"}, {"measurement": "inhibition", "setting": "[4]; measured here: combination with cisplatin, at 5 µM, stronger effect = higher value", "value": 7.41, "unit": "%"}, {"measurement": "inhibition", "setting": "[5]; BGB combo, at 5 µM", "value": 28.5, "unit": "%"}, {"measurement": "inhibition", "setting": "[5]; at 0.5 µM", "value": "-17.3% (inactive)"}, {"measurement": "inhibition", "setting": "[5]; cisplatin combo, at 5 µM", "value": 18.9, "unit": "%"}, {"measurement": "inhibition", "setting": "[5]; [20]", "value": -14.2, "unit": "%"}, {"measurement": "inhibition", "setting": "[5]; [21]", "value": -16.2, "unit": "%"}, {"measurement": "inhibition", "setting": "[5]; single agent, at 5 µM", "value": 3.9, "unit": "%"}, {"measurement": "inhibition", "setting": "[6]; BGB IC20 combo, at 0.005 µM", "value": -15.2, "unit": "%"}, {"measurement": "inhibition", "setting": "[6]; BGB IC40 combo, at 0.005 µM", "value": -22.4, "unit": "%"}, {"measurement": "inhibition", "setting": "[6]; BGB IC40 combo, at 0.05 µM", "value": 14.2, "unit": "%"}, {"measurement": "inhibition", "setting": "[6]; at 0.5 µM", "value": "-37% (inactive)"}, {"measurement": "inhibition", "setting": "[6]; cisplatin combo, at 0.05 µM", "value": 11.8, "unit": "%"}, {"measurement": "inhibition", "setting": "[6]; cisplatin combo, at 0.5 µM", "value": -52.6, "unit": "%"}, {"measurement": "inhibition", "setting": "[6]; cisplatin combo, at 5 µM", "value": -29.7, "unit": "%"}, {"measurement": "inhibition", "setting": "[6]; measured here: 5 uM single agent, at 5 µM", "value": -16.8, "unit": "%"}, {"measurement": "inhibition", "setting": "[7]; at 0.5 µM", "value": "-27.3% (inactive)"}, {"measurement": "inhibition", "setting": "[7]; [19]", "value": -28.4, "unit": "%"}, {"measurement": "inhibition", "setting": "[7]; [22]", "value": -42.9, "unit": "%"}, {"measurement": "inhibition", "setting": "[7]; [23]", "value": 34.7, "unit": "%"}, {"measurement": "inhibition", "setting": "[8]; at 0.5 µM", "value": "5.83% (inactive)"}, {"measurement": "inhibition", "setting": "[8]; measured here: with BGB IC20, at 0.5 µM", "value": 1.88, "unit": "%"}, {"measurement": "inhibition", "setting": "[8]; measured here: with BGB IC20, at 5 µM", "value": 54.4, "unit": "%"}, {"measurement": "inhibition", "setting": "[8]; measured here: with cisplatin IC20, at 0.5 µM", "value": -13.1, "unit": "%"}, {"measurement": "inhibition", "setting": "[8]; measured here: with cisplatin IC20, at 5 µM", "value": 74.4, "unit": "%"}, {"measurement": "inhibition", "setting": "[8]; single agent, at 5 µM", "value": 59.9, "unit": "%"}, {"measurement": "inhibition", "setting": "[9]; at 0.5 µM", "value": "-91.3% (inactive)"}, {"measurement": "inhibition", "setting": "[9]; measured here: combination with BGB at IC20, at 0.5 µM", "value": -104, "unit": "%"}, {"measurement": "inhibition", "setting": "[9]; measured here: combination with cisplatin at IC20, at 0.5 µM", "value": -99.5, "unit": "%"}, {"measurement": "inhibition", "setting": "[10]; at 0.5 µM", "value": "12.1% (inactive)"}, {"measurement": "inhibition", "setting": "[10]; measured here: combo with BGB at IC20, at 0.5 µM", "value": 19.3, "unit": "%"}, {"measurement": "inhibition", "setting": "[10]; measured here: combo with cisplatin at IC20, at 0.5 µM", "value": 20.5, "unit": "%"}, {"measurement": "inhibition", "setting": "[11]; at 0.5 µM", "value": "-2.07% (inactive)"}, {"measurement": "inhibition", "setting": "[11]; measured here: inhibition with BGB combination, at 0.05 µM", "value": -36, "unit": "%"}, {"measurement": "inhibition", "setting": "[11]; measured here: inhibition with cisplatin combination, at 0.05 µM", "value": -22.5, "unit": "%"}, {"measurement": "inhibition", "setting": "[12]; at 0.5 µM", "value": "-18.9% (inactive)"}, {"measurement": "inhibition", "setting": "[12]; [22]", "value": -23.8, "unit": "%"}, {"measurement": "inhibition", "setting": "[12]; [23]", "value": -58.8, "unit": "%"}, {"measurement": "inhibition", "setting": "[13]; at 0.5 µM", "value": "10.4% (inactive)"}, {"measurement": "inhibition", "setting": "[13]; measured here: BGB combination, at 0.5 µM", "value": 2.27, "unit": "%"}, {"measurement": "inhibition", "setting": "[13]; measured here: BGB combination, at 5 µM", "value": 8.02, "unit": "%"}, {"measurement": "inhibition", "setting": "[13]; measured here: cisplatin combination, at 0.5 µM", "value": 6.39, "unit": "%"}, {"measurement": "inhibition", "setting": "[13]; measured here: cisplatin combination, at 5 µM", "value": 33.3, "unit": "%"}, {"measurement": "inhibition", "setting": "[14]; BGB combination, concentration series, at 5 µM", "value": 31.5, "unit": "%"}, {"measurement": "inhibition", "setting": "[14]; at 0.5 µM", "value": "4.15% (inactive)"}, {"measurement": "inhibition", "setting": "[14]; cisplatin combination, concentration series, at 5 µM", "value": 41.4, "unit": "%"}, {"measurement": "inhibition", "setting": "[15]", "value": "16.9% (inactive)"}, {"measurement": "inhibition", "setting": "[15]; measured here: combo with BGB IC20", "value": 22.5, "unit": "%"}, {"measurement": "inhibition", "setting": "[15]; measured here: combo with cisplatin IC20", "value": 4.4, "unit": "%"}, {"measurement": "inhibition", "setting": "[16]; at 0.5 µM", "value": "-14.6% (inactive)"}, {"measurement": "inhibition", "setting": "[16]; cisplatin combination, at 0.5 µM", "value": 5.86, "unit": "%"}, {"measurement": "inhibition", "setting": "[16]; cisplatin combination, at 5 µM", "value": 35.1, "unit": "%"}, {"measurement": "inhibition", "setting": "[16]; measured here: BGB IC40 combination 0.05 uM, at 0.05 µM", "value": -5.01, "unit": "%"}, {"measurement": "inhibition", "setting": "[16]; single agent, at 5 µM", "value": -20.7, "unit": "%"}, {"measurement": "inhibition", "setting": "[17]; at 0.5 µM", "value": "-26.4% (inactive)"}, {"measurement": "inhibition", "setting": "[17]; cisplatin combo, at 5 µM", "value": 81.5, "unit": "%"}, {"measurement": "inhibition", "setting": "[17]; measured here: BGB IC40 combination, at 0.05 µM", "value": -33.2, "unit": "%"}, {"measurement": "inhibition", "setting": "[17]; [22]", "value": -31.6, "unit": "%"}, {"measurement": "inhibition", "setting": "[17]; single agent, at 5 µM", "value": -6.56, "unit": "%"}, {"measurement": "inhibition", "setting": "[18]; at 0.5 µM", "value": "-21.6% (inactive)"}, {"measurement": "inhibition", "setting": "[18]; [20]", "value": -14.9, "unit": "%"}, {"measurement": "inhibition", "setting": "[18]; [21]", "value": -27.8, "unit": "%"}, {"measurement": "inhibition", "setting": "[18]; single agent, at 0.05 µM", "value": -31.8, "unit": "%"}, {"measurement": "inhibition", "setting": "[18]; single agent, at 5 µM", "value": 43.7, "unit": "%"}]}
